Assay results taken from PubChem BioAssay.

Assay: E. coli DRC41 culture turbidity changes, primary screen, E. coli filamentation inducer project, strain DRC41, OD650, 48 h (AID 1152);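 note: E. coli MC1000 strain DRC41 lacking acrAB efflux pump and sulA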
Conditions: E. coli DRC41 (acrAB sulA), higher = more signal, called active from +8 up or from −8 down

z-score, inactive:
Cc1cccc([C@H]2C[C@H]3C(I)=C[C@@H]2C(=O)[C@]32CO2)c1 -0.894
O=C1C2C=CC(C(O)C=Cc3ccc([N+](=O)[O-])cc3)N(Nc3ccccc3)C2C(=O)N1c1ccccc1 (stereo not given) -0.323
CC(=O)NCCCC[C@@H]1NC(=O)[C@H]2C[C@@H](C(=O)NCCCCCNC(=O)CS)[C@@H](c3cccc(OCCO)c3)N2C1=O -0.486
C=C[C@H](C)[C@H](OC(=O)Nc1ccc(OC)cc1)c1ccc(OCCO)cc1 0.566
CCOC(=O)C[C@H]1[C@H](OC(=O)c2ccc(C(=O)c3ccccc3)cc2)[C@@H](NC(=O)CC(C)C)c2cc(OCCCO)ccc2N1C(=O)Cc1ccc(OC)cc1 0.23
Cc1ccccc1C(O)C1C=CC2C(=O)NC(=O)C2N1Nc1ccc(Cl)cc1Cl (stereo not given) -1.87
COc1cc2c(cc1O)C(c1ccc(CN3CCCC3)cc1)N(C)CC2 (stereo not given) 0.309
COc1ccc([Si](C)(C)[C@@H]2[C@@H](CCn3cc([C@H](O)c4ccccc4)nn3)O[C@]3(C(=O)N(Cc4cccc(N5C(=O)c6cccc7cccc5c67)c4)c4ccccc43)[C@H]2C)cc1 -0.603
CC(C)(C)OC(=O)CC[C@]1(C(=O)N2CCCCC2)COC(c2ccc(OCCCO)cc2)=N1 1.12
COCCOC(=O)N1C(=O)[C@@]2(c3cc(C#CC4=CCCCC4)ccc31)[C@H](c1ccc(O)cc1)N1[C@H](c3ccccc3)[C@H](c3ccccc3)OC(=O)[C@H]1[C@@H]2C(=O)NC[C@H](O)c1ccccc1 0.289
